Results: PubChem BioAssay AID1259374 (The Scripps Research Institute Molecular Screening Center, 2018)
About 5,900 (0.91%) of roughly 650,000 compounds were called active. The sample as a whole holds a higher share of actives than the screen did. Unmarked numbers belong to inactive results. No stated cut-off is given here; in the data, active means inhibition above about 50%; inactive means the rest.

What follows are molecules tested against Microphthalmia-associated transcription factor (Homo sapiens) (UniProt O75030) (assay: MITF inhibitors, primary screen, biochemical, AlphaScreen, human (AID 1259374;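 further: 0% = vehicle wells with protein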)). Conditions: AlphaScreen MITF homodimerization, bead proximity signal; at 2.6 µM; active compounds read high.
Chain of Microphthalmia-associated transcription factor (Homo sapiens) (O75030 whole entry, looked up): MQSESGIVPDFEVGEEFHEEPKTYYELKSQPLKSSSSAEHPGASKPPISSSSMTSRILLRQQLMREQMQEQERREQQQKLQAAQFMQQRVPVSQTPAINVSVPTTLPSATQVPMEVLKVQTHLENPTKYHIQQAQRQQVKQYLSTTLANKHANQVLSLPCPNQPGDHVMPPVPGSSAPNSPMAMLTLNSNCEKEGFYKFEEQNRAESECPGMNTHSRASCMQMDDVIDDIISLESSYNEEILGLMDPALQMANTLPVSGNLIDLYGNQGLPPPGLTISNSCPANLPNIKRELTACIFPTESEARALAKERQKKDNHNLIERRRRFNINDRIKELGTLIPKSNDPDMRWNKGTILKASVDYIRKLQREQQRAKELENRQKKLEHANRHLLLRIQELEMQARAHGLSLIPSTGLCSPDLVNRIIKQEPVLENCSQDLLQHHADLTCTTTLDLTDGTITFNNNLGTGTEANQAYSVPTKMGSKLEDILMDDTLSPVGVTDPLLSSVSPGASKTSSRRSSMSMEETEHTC

Row | Structure (SMILES) | inhibition
1 | COC(=O)Oc1c([N+](=O)[O-])cc2oc(=O)sc2c1[N+](=O)[O-] | 59.1% (active)
2 | COc1cc(OC)c(OC)cc1CN1CCN(C(=O)c2ccccc2F)CC1 | 17.8%
3 | C=CCc1cc(C)ccc1OCC(O)Cn1cnc2ccccc21 (centres undefined) | 4.8%
4 | Cc1ccn2cc(-c3ccc(NS(=O)(=O)c4ccc(I)cc4)cc3)nc2n1 | -8%
5 | C/C(=N\NC(=O)C(O)c1ccccc1)c1ccc2c(c1)CCCC2 (centres undefined) | -5.38%
6 | Cc1cn2c(=O)c(C(=O)Nc3ccc(Br)c(C)c3)cnc2s1 | 3.85%
7 | CCOc1ccccc1Nc1nnc(Cc2ccc(OC)cc2)c(=O)[nH]1 | 24.2%
8 | C=CCn1c(C)cc(-c2csc(NC(=O)c3ccc([N+](=O)[O-])s3)n2)c1C | 5.62%
9 | Cc1ccc(-c2nn3c(C)nnc3s2)cc1NC(=O)COc1ccc(Cl)cc1C | -9.16%
10 | Cc1cccc(C(=O)Nc2ccc3oc(-c4ccc(Cl)c(Cl)c4)nc3c2)c1 | 6.63%
11 | S=c1[nH]nc(COc2cccc(Br)c2)n1-c1ccccc1 | 4.84%
12 | Cc1ccc(N2C(=O)c3ccc(C(=O)NN4C(=O)c5ccccc5C4=O)cc3C2=O)cc1C | 9.89%
13 | CSc1cccc(NC(=O)C2C3C=CC4(O3)C2C(=O)N(CCCN2CCCC(C)C2)C4C(=O)NC2CCCCC2)c1 (centres undefined) | 1.08%
14 | O=C(Cn1nnc2ccccc21)N/N=C/c1c(O)ccc2ccccc12 | 14.9%
15 | CC(C)(C)NCCOCCOc1ccc(I)cc1 | 40.6%
16 | C=C(C)CN(CC)C(=O)C1CCN(Cc2cc(OC)ccc2OC)CC1 | 33.5%
17 | COc1ccc(NC2c3cccc4cccc(c34)C2NS(=O)(=O)c2ccccc2)cc1 (centres undefined) | 23.3%
18 | CC(C)C(=O)Nc1ccc(CN2CCOCC2)cc1 | 1.55%
19 | COc1ccc(OC(=O)COc2ccc(Br)cc2)cc1 | 1.98%
20 | Oc1c(C(c2ccccc2Cl)N2CCOCC2)sc2nc(-c3ccco3)nn12 (centres undefined) | 11.9%

Row | Structure (SMILES) | inhibition
21 | CCOC(=O)c1ccccc1NC(=O)C1CC(=O)N(c2ccc(Cl)c(Cl)c2)C1 (centres undefined) | -0.38%
22 | CCn1c(=O)c2ccccc2n2c(SCC(=O)Nc3nccs3)nnc12 | 0.8%
23 | O=C(O)CNC(=O)/C(=C/c1ccc2c(c1)OCO2)NC(=O)c1cccc(Br)c1 | -6.12%
24 | CC1CN(CCOc2ccccc2[N+](=O)[O-])CC(C)O1 (centres undefined) | 50.7% (active)
25 | CC(C)CC(C(=O)O)N1C(=O)c2ccccc2C1=O (centres undefined) | 6.74%
26 | COC(=O)CSc1nc(C2CC2)nc2ccccc12 | 72.1% (active)
27 | CC(=O)NS(=O)(=O)c1ccc(-c2ccc(/C=C3/C(=O)N(CCCO)C(=O)C(C#N)=C3C)o2)cc1 | 3.37%
28 | COc1cccc(-c2nc3cnccn3c2NC(C)(C)C)c1OC | -9.88%
29 | C/C(=N/NC(=O)Cc1cccs1)c1ccc(Br)cc1 | 7.44%
30 | COc1cc(Br)cc(/C=N\NC(=O)c2ccc(C)nc2)c1O | 60.8% (active)
31 | O=C(c1ccccc1F)N1CCN(c2ccc(-c3cccnc3)nn2)CC1 | 4.6%
32 | O=C(Nc1nc2ccccc2n1CCOc1ccc(F)cc1)c1ccc(Cl)cc1 | -6.19%
33 | COc1ccc(OC)c(CN2CCc3nnc(C4CCCO4)n3CC2)c1 (centres undefined) | 0.68%
34 | CS(=O)(=O)N1CCN(Cc2cccc(Cl)c2)CC1 | 70.2% (active)
35 | Cc1c(C(=O)N2CCN(c3ccc(F)cc3)CC2)sc2ncn(CC(=O)N3CCC(C)CC3)c(=O)c12 | 9.34%
36 | COc1ccc(NC(=O)C2CC(=O)N(c3ccc(Oc4ccccc4)cc3)C2)cc1 (centres undefined) | 12.4%
37 | O=S(=O)(c1ccc(F)cc1)N1CCN(Cc2ccccc2F)CC1 | 3%
38 | O=C(NCc1ccc(Cl)cc1)C1CCN(c2nnnn2-c2ccccc2)CC1 | 5.24%
39 | COc1ccc(-c2nc(Nc3cc(OC)c(OC)c(OC)c3)c3[nH]cnc3n2)cc1 | 63.2% (active)
40 | O=C(CSc1ccccc1)Nc1nc(-c2ccccn2)cs1 | 0.84%

Row | Structure (SMILES) | inhibition
41 | CN(CCC(=O)Nc1cccc(F)c1)Cc1ccccc1 | -7.29%
42 | O=C(N/N=C\c1ccc(Cl)cc1Cl)c1ccccc1O | 9.14%
43 | O=C(NCc1ccco1)c1ccc2c(c1)C(=O)N(Cc1cccnc1)C2=O | -3.01%
44 | Nc1ccc(S(=O)(=O)O)c2cc(S(=O)(=O)O)cc(O)c12 | 63.3% (active)
45 | CCN(CC)C(=O)C(Cc1ccccc1)NCC(=O)Nc1ccc(C)cc1 (centres undefined) | 10.3%
46 | O=[N+]([O-])c1cccc(C(c2nnnn2-c2cccc(Cl)c2)N2CCCCC2)c1 (centres undefined) | 7.91%
47 | OCCN1CCN(C(c2ccc(F)cc2)c2ccc3cccnc3c2O)CC1 (centres undefined) | 50.6% (active)
48 | CCN1CCN(CCCCOc2ccccc2F)CC1 | 63.7% (active)
49 | COCCCN1C(=O)c2cccc3cccc(c23)C1=O | 1.36%
50 | Cc1ccc(/C=C2/C(=O)N(C)C(=S)N(c3ccccc3)C2=O)s1 | 23.2%
51 | Cc1nc(-c2cncc(Br)c2)cc(N2CCC(O)CC2)n1 | 3.37%
52 | COc1ccc(Br)cc1CN1CCN(CCOCCO)CC1 | 66.6% (active)
53 | O=C(CNCc1cccnc1)Nc1ccc(C(=O)N2CCCCC2)cc1 | 93.3% (active)
54 | COc1cc(Nc2ncnc3c2nc(N2CCN(Cc4ccc5c(c4)OCO5)CC2)n3C(C)C)cc(OC)c1OC | 5.48%
55 | CC(C)c1cc(Br)ccc1OCCOCCN1CCN(C)CC1 | -24.1%
56 | CCOC(=O)COc1cc2occ(Oc3cnn(-c4ccccc4)c3)c(=O)c2cc1CC | 9.58%
57 | O=C(/C=C/c1ccc([N+](=O)[O-])cc1)NCCSC1CCCCC1 | 27.9%
58 | COc1ccc(C(CNCc2cc(=O)oc3cc4c(cc23)CCC4)N2CCOCC2)cc1 (centres undefined) | 85.3% (active)
59 | Cc1ccccc1CC1(C2CCN(C(=O)C(C)C)CC2)NC(=O)N(CCCN(C)C)C1=O (centres undefined) | 4.98%
